Assay outcomes (PubChem BioAssay)
Many of the other results were omitted from the sample, so hits are more common in it than they were.
IDE exosite FP = insulin-degrading enzyme (human) exo-site inhibition; P14735; purified IDE, FL-6b probe fluorescence polarization; active compounds read low; z-score at 20 µM; 17,000 tested, 6.3% active;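 active = z-score of -3 or lower, meaning strong loss of probe binding signal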;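 also: His-tagged human IDE residues 42-1019 made in E. coli with 30 nM FL-6b probe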
Target sequence (P14735 42-1019 limits assumed): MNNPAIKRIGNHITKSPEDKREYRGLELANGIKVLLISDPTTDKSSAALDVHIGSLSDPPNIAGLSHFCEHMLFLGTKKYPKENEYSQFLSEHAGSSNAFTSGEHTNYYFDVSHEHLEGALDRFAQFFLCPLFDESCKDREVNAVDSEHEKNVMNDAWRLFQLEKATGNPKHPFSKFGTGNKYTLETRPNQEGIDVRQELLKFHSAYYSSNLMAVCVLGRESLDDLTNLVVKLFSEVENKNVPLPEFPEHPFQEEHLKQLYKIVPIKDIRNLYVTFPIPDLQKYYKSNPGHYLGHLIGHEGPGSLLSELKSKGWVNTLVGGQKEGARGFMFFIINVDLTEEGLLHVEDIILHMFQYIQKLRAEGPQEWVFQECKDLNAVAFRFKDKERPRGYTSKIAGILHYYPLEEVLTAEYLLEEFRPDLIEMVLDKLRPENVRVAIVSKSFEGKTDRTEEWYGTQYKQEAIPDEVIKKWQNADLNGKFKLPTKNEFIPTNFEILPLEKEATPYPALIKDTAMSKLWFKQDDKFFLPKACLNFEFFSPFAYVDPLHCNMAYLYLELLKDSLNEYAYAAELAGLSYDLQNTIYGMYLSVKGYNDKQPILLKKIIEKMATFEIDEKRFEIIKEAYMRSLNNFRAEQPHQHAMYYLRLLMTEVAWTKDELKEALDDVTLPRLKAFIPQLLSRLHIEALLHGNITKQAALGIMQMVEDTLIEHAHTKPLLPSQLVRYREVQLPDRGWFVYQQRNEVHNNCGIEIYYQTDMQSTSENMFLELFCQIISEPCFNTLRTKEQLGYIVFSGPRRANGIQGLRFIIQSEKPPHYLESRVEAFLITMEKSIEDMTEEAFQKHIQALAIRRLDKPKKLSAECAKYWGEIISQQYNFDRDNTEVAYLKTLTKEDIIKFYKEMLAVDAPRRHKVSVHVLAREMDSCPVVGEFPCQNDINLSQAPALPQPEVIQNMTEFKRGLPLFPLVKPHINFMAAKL
An asterisk follows results filed as active; ! = a repeat was not active.

SMILES	IDE exosite FP
COc1cccc(CNC(=O)[C@H]2[C@H](CO)[C@H]3Cn4c(ccc(C5=CCCC5)c4=O)[C@@H]2N3)c1	0.59
CN1CCCCN2[C@H](C1)[C@H](c1ccc(C#CC3(O)CCCC3)cc1)[C@@H]2CO	2.8
CN(C)C(=O)c1cccc(-c2ccc([C@@H]3[C@@H](C#N)N(C(=O)C4CCC4)[C@@H]3CO)cc2)c1	-4.2*
COc1ccccc1C#Cc1ccc([C@@H]2[C@@H](CO)N3CCCCN(CCC(F)(F)F)C[C@H]23)cc1	-2.6
Cc1cccc(S(=O)(=O)N2CCCCN3[C@@H](CO)[C@H](c4ccc(-c5ccncc5)cc4)[C@@H]3C2)c1	1.6
O=C(NC1CCCC1)N1CCCCN2[C@H](C1)[C@H](c1ccc(-c3cncnc3)cc1)[C@@H]2CO	-0.86
O=C(Nc1cccc(F)c1)N1CC(=O)N2[C@H](CO)[C@H](c3ccc(-c4ccccc4)cc3)[C@H]2C1	-0.45
O=C(Cc1cccnc1)N1CC(=O)N2[C@H](C1)[C@H](c1ccc(/C=C/c3ccccc3)cc1)[C@@H]2CO	-5*
O=C(c1ccncc1)N1CCCCN2[C@@H](CO)[C@@H](c3ccc(-c4ccccc4)cc3)[C@@H]2C1	-0.96
N#Cc1ccc(-c2ccc([C@@H]3[C@@H](CO)N4C(=O)CN(C(=O)C5CCCC5)C[C@@H]34)cc2)cc1	2.3
C[C@@H]1CN([C@H](C)CO)C(=O)c2ccccc2-c2ccccc2CO[C@@H]1CN(C)S(=O)(=O)Cc1ccccc1	1.1
COc1cccc(C#Cc2ccc([C@@H]3[C@@H](CO)N4C(=O)CN(C(=O)Cc5ccccc5)C[C@@H]34)cc2)c1	0.0021
O=C(c1ccc2c(c1)OCO2)N1CC(=O)N2[C@H](CO)[C@H](c3ccc(C#Cc4ccccc4)cc3)[C@H]2C1	0.044
CCC(=O)N1CC(=O)N2[C@H](CO)[C@@H](c3ccc(C#Cc4cccc(F)c4)cc3)[C@H]2C1	2.6
N#C[C@@H]1[C@@H](c2ccc(/C=C/c3ccccc3)cc2)[C@@H](CO)N1C(=O)Cc1ccccn1	-9.5*
Cc1noc(C)c1S(=O)(=O)Nc1ccc2c(c1)CC(=O)N([C@H](C)CO)C[C@H](C)[C@@H](CN(C)Cc1ccc(Oc3ccccc3)cc1)O2	-3.6*
COc1ccc(C#Cc2ccc([C@@H]3[C@H](CO)N4CCCCN(Cc5ccncc5)C[C@@H]34)cc2)cc1	1.2
COc1ccc(CN(C)C[C@@H]2OCCCC[C@@H](C)Oc3ccc(NC(=O)C4CCCCC4)cc3C(=O)N([C@@H](C)CO)C[C@@H]2C)cc1	-0.57
COc1cccc(-c2ccc(C3[C@@H]4CN(C(=O)c5cnccn5)C[C@H]3N4)cc2)c1 (stereo partly specified)	-8.7*!
O=C1CN(S(=O)(=O)c2ccccc2)C[C@H]2[C@H](c3ccc(C#CCc4ccccc4)cc3)[C@H](CO)N12	-2.3
COc1cccc(C#Cc2ccc([C@@H]3[C@H]4CN(C(C)=O)CC(=O)N4[C@H]3CO)cc2)c1	-3.9*
O=C(Nc1ccc(C(F)(F)F)cc1)Nc1ccc2c(c1)[C@@H]1C[C@H](CC(=O)N3CCc4ccccc4C3)O[C@@H](CO)[C@@H]1O2	-0.96
CCCC#Cc1ccc([C@H]2[C@H]3CN(C(=O)NCCC)CC(=O)N3[C@H]2CO)cc1	2.2
CCS(=O)(=O)NC[C@@H]1[C@@H](c2ccccc2)[C@@H](CO)N1CC1CCCCC1	3.4
CC(=O)NC[C@@H]1[C@@H](c2ccc(-c3cccc(F)c3)cc2)[C@H](CO)N1C(C)=O	-0.084
SMILES	IDE exosite FP
COC(=O)c1ccc(CN2CC(=O)N3[C@H](CO)[C@H](c4ccc(-c5ccccc5)cc4)[C@H]3C2)cc1	-0.86
CC(C)CC#Cc1ccc([C@H]2[C@H](CO)N3CCCCN(S(=O)(=O)c4ccc(F)cc4)C[C@@H]23)cc1	1.7
CCS(=O)(=O)NCC[C@@H]1CC[C@H](NS(=O)(=O)c2ccccc2C)[C@H](CO)O1	-0.63
COc1ccc(C#Cc2ccc([C@H]3[C@@H](CO)N4CCCCN(C(=O)Nc5ccccc5F)C[C@@H]34)cc2)cc1	1.7
O=C(Nc1ccc(F)cc1)N1CC(=O)N2[C@H](C1)[C@H](c1ccc(Br)cc1)[C@@H]2CO	-0.64
N#C[C@H]1[C@H](c2ccc(C#Cc3ccccc3F)cc2)[C@@H](CO)N1C(=O)C1CCC1	3.7
O=C(C[C@@H]1CC[C@H](NC(=O)Nc2ccc(C(F)(F)F)cc2)[C@H](CO)O1)NCc1cccc(F)c1	0.084
COc1cccc(CN2[C@H](CO)[C@H](c3ccccc3)C23CN(C(=O)C2CCCCC2)C3)c1	1.7
C/C=C/c1ccc([C@H]2[C@@H](CO)N(C(=O)C3CCCC3)[C@H]2CNCC)cc1	0.75
C/C=C/c1ccc(C2[C@@H]3CN(S(=O)(=O)c4ccccc4)C[C@H]2N3)cc1 (stereo partly specified)	0.064
O=C(Nc1cc(F)ccc1F)N1CC(=O)N2[C@H](C1)[C@H](c1ccc(-c3cccnc3)cc1)[C@@H]2CO	-1.8
COc1ccc2c3c([nH]c2c1)[C@H](CO)N(CC1CC1)CC31CCN(C(=O)Nc2cccc(F)c2)CC1	-0.44
O=C(Nc1ccccc1)N1CCCCN2[C@H](C1)[C@@H](c1ccc(C#Cc3cccnc3)cc1)[C@@H]2CO	0.78
O=C(Nc1cc(F)ccc1F)N1CC(=O)N2[C@H](C1)[C@@H](c1ccc(/C=C/c3ccccc3)cc1)[C@@H]2CO	-1.5
Cc1cccc(-c2ccc(C3[C@@H]4CN(Cc5cccc(F)c5)C[C@H]3N4)cc2)c1 (stereo partly specified)	-0.44
O=C1CNC[C@H]2[C@@H](c3ccc(C#CC4CCCC4)cc3)[C@H](CO)N12	4.1
COCC#Cc1ccc([C@@H]2[C@H](CO)N3C(=O)CN(C(=O)Nc4cc(F)ccc4F)C[C@@H]23)cc1	1.9
O=C(C[C@@H]1CC[C@H]2[C@@H](COC[C@@H](O)CN2C(=O)Nc2ccc(F)cc2)O1)NC1CCC1	-0.26
C[C@@H]1CN([C@@H](C)CO)C(=O)c2cc(N(C)C)ccc2O[C@H]1CN(C)Cc1ccc(Oc2ccccc2)cc1	-0.56
O=C(Cc1ccccc1)N1CC(=O)N2[C@@H](CO)[C@@H](c3ccc(C#CCc4ccccc4)cc3)[C@@H]2C1	-4*
CCC(=O)N1CCCCN2[C@@H](CO)[C@H](c3ccc(/C=C/c4ccccc4)cc3)[C@@H]2C1	-7.2*
CCS(=O)(=O)N1CCCCN2[C@H](CO)[C@H](c3ccc(C#Cc4ccccc4OC)cc3)[C@@H]2C1	-8.2*
COc1cccc(NC(=O)N2[C@@H]3CNC[C@H]2C3c2ccc(-c3cccnc3)cc2)c1 (stereo partly specified)	-0.47
O=C(C1CCCC1)N1CC(=O)N2[C@@H](CO)[C@@H](c3ccc(C#CC4CCCC4)cc3)[C@@H]2C1	3.1
Cc1cccc(-c2ccc([C@@H]3[C@H]4CN(S(=O)(=O)c5cn(C)cn5)CCCCN4[C@H]3CO)cc2)c1	-6.1*
SMILES	IDE exosite FP
O=C(C[C@H]1C[C@@H]2c3cc(NS(=O)(=O)c4ccccc4)ccc3O[C@@H]2[C@@H](CO)O1)N1CCOCC1	0.54
O=C(Cc1ccccn1)N1CC(=O)N2[C@H](CO)[C@@H](c3ccc(-c4ccc(F)cc4)cc3)[C@H]2C1	3.3
O=C(c1ccncc1)N1CC2(C1)[C@@H](c1ccccc1)[C@@H](CO)N2CC1CC1	-0.48
O=C(CCN1CCCCC1)NCC[C@@H]1CC[C@H](NS(=O)(=O)c2cccc(Cl)c2)[C@@H](CO)O1	0.32
COc1cccc(NC(=O)C[C@H]2CC[C@H]3[C@@H](COc4ccc(NC(=O)C5CC5)cc4C(=O)N3C)O2)c1	-0.32
CC(C)[C@@H]1C(=O)N[C@H](c2cccc(Cl)c2)CC=CC[C@@H](C)Oc2ccccc2C(=O)N1C (mixture of isomers)	1
CCC(=O)N1CC(=O)N2[C@@H](CO)[C@H](c3ccc(-c4ccc(C(=O)N(C)C)cc4)cc3)[C@@H]2C1	-0.86
C[C@H](CO)N1C[C@H](C)[C@@H](CN(C)C(=O)c2ccccc2)Oc2ncc(C#Cc3ccccc3)cc2C1=O	-2.2
